The source of these data is the supplement of paper PMC13380429.

Experiment [1] concerns Vero E6 infected with SARS-CoV-2. In words: morphology score (similarity to uninfected cells); higher = more like uninfected cells. The note with it: 24 h.
For experiment [2] the test system is unchanged. In words: SARS-CoV-2 infection rate relative to infected DMSO; higher = more infection, active = 60 or less. The note with it: 24 h.

Where a name gives a salt, the structure may show the parent alone.

As to `O=S(=O)(O)CCSSCCS(=O)(=O)O` [dimesna] (10 µM), the morphology score in experiment [1] amounted to 0.144. For the same compound, in experiment [2], the SARS-CoV-2 infection rate is 104% (inactive).

On to `Cc1ccc(-c2ncc[nH]2)cc1NC(=O)c1ccc(OCc2ccccn2)cc1` (10 µM), for which, in experiment [1], the morphology score was found to be 0.0587. In experiment [2], the SARS-CoV-2 infection rate is 97% (inactive).

With `Cc1ccc([N+](=O)[O-])cc1S(=O)(=O)N(C)/N=C/c1cnc2ccc(Br)cn12` (0.833333 µM), the morphology score in experiment [1] was 0.0254. The SARS-CoV-2 infection rate in experiment [2] was 112% (inactive).

For the compound `N#Cc1cn([C@@H]2O[C@H](CO)[C@@H](O)[C@H]2O)c2ncnc(N)c12` [toyocamycin] (0.833333 µM), in experiment [1], the morphology score was -0.0555. For the same compound, in experiment [2], the SARS-CoV-2 infection rate is 104% (inactive).

In experiment [1], `CCCCCCCC(=O)N[C@H](CN1CCCC1)[C@H](O)c1ccc2c(c1)OCCO2` [eliglustat] (10 µM) yielded a morphology score of 0.2. For the same compound, the SARS-CoV-2 infection rate in experiment [2] was 92.5% (inactive).

`O=C(O)c1cc(O)c2c3nc4ccccc4oc-3cc(=O)c2n1` [pirenoxine] (10 µM) yielded a morphology score in experiment [1] of 0.0951. The SARS-CoV-2 infection rate in experiment [2] was 102% (inactive).

With `CC(=O)OCC1=C(C(=O)O)N2C(=O)[C@@H](N)[C@H]2SC1` [7-aminocephalosporanic-acid] (10 µM), the morphology score in experiment [1] was -0.0363. In addition, the SARS-CoV-2 infection rate in experiment [2] was 104% (inactive).

As for `CS(=O)(=O)c1ccc(-c2cnc(N)c(C(=O)Nc3ccccc3)n2)cc1` (10 µM), in experiment [1], the morphology score worked out at 0.278. Moreover, the SARS-CoV-2 infection rate in experiment [2] was 87% (inactive).

On to `CN(C)C(=O)c1ccc(S(=O)(=O)c2ccc(NC(=O)[C@@](C)(O)C(F)(F)F)c(Cl)c2)cc1` (10 µM), for which the morphology score in experiment [1] came out at 0.28. For the same compound, the SARS-CoV-2 infection rate in experiment [2] is 104% (inactive).

Regarding `N=C(N)NCCN1CCCCCCC1` [guanethidine] (10 µM), the morphology score in experiment [1] is -0.0499. Besides, in experiment [2], the SARS-CoV-2 infection rate was 109% (inactive).

Turning to `CNc1ccc([N+](=O)[O-])cc1-n1cnc(-c2ccc(C(F)(F)F)cc2)c1` (10 µM), in experiment [1], the morphology score was found to be 0.117. In addition, the SARS-CoV-2 infection rate in experiment [2] was 97% (inactive).

Consider `OCCn1cc(-c2cnc3nnn(Cc4ccc5ncccc5c4)c3n2)cn1` (10 µM), for which the morphology score in experiment [1] was -0.0332. The SARS-CoV-2 infection rate in experiment [2] was 99% (inactive).

Consider `N[C@@H]1CCCCN(c2c(F)cc3c(=O)c(C(=O)O)cn(C4CC4)c3c2Cl)C1` [besifloxacin] (10 µM), for which, in experiment [1], the morphology score is 0.165. Moreover, the SARS-CoV-2 infection rate in experiment [2] is 110% (inactive).

`CC(=O)N1CCC(C(=O)N(CCCN2CCC(Cc3ccc(C(N)=O)cc3)CC2)c2ccc(C)c(Cl)c2)CC1` (10 µM): the morphology score in experiment [1] came out at 0.0284. Also, in experiment [2], the SARS-CoV-2 infection rate is 107% (inactive).

Regarding `Nc1ncn([C@@H]2O[C@H](CO)[C@@H](O)[C@H]2O)c(=O)n1` [azacitidine] (0.833333 µM), the morphology score in experiment [1] was -0.0243. For the same compound, the SARS-CoV-2 infection rate in experiment [2] is 100% (inactive).

In experiment [1], `C[C@H](Nc1ncnc2nc[nH]c12)c1cc2cccc(Cl)c2c(=O)n1-c1ccccc1` [duvelisib] (0.833333 µM) gave a morphology score of 0.0653. In addition, in experiment [2], the SARS-CoV-2 infection rate is 99% (inactive).

In turn, `CN(C)CCOc1ccc(/C(=C(/CCCl)c2ccccc2)c2ccccc2)cc1` [Toremifene citrate] (10 µM) registered a morphology score in experiment [1] of 0.422. In addition, the SARS-CoV-2 infection rate in experiment [2] is 77% (inactive).

`CN[C@@H](C)C(=O)N[C@H](C(=O)N1CCC[C@H]1c1nc(C(=O)c2ccc(F)cc2)cs1)C1CCCCC1` (10 µM): in experiment [1], the morphology score came to 0.403. Also, in experiment [2], the SARS-CoV-2 infection rate is 87% (inactive).

Regarding `CN1CCN(CCCN2c3ccccc3Sc3ccc(S(=O)(=O)N(C)C)cc32)CC1` [thioproperazine] (10 µM), the morphology score in experiment [1] was determined as 0.251. Further, the SARS-CoV-2 infection rate in experiment [2] was 102% (inactive).

`Cc1nc2ccccn2c(=O)c1CCN1CCC(C(=O)c2ccc(F)cc2)CC1` [pirenperone] (10 µM) gave a morphology score in experiment [1] of 0.172. In addition, the SARS-CoV-2 infection rate in experiment [2] was 108% (inactive).

As for `O=C1NC(=O)c2c1c1c3ccccc3[nH]c1c1[nH]c3ccccc3c21` [arcyriaflavin-a] (10 µM), the morphology score in experiment [1] was 0.363. The SARS-CoV-2 infection rate in experiment [2] is 106% (inactive).

Turning to `C=CCC1(CC(C)C)C(=O)NC(=O)NC1=O` [butalbital] (10 µM), the morphology score in experiment [1] was -0.0632. In addition, in experiment [2], the SARS-CoV-2 infection rate was 117% (inactive).

For `COc1c(C)cnc(Cn2cnc3c(Cl)nc(N)nc32)c1C` (10 µM), the morphology score in experiment [1] came to 0.256. In experiment [2], the SARS-CoV-2 infection rate was 98.5% (inactive).

The compound `O=c1[nH]cnc2c([C@@H]3N[C@H](CO)[C@@H](O)[C@H]3O)c[nH]c12` [forodesine] (10 µM) showed a morphology score in experiment [1] of 0.155. In experiment [2], the SARS-CoV-2 infection rate was 103% (inactive).

`Cc1ccc(NCCCc2ccccc2)c(N)c1` [NFKB-activation-inhibitor-II] (10 µM) had a morphology score in experiment [1] of 0.238. Moreover, the SARS-CoV-2 infection rate in experiment [2] was 102% (inactive).

Turning to `NC(=O)OCC(O)COc1ccc(Cl)cc1` (stereo unspecified) [chlorphensin-carbamate] (10 µM), the morphology score in experiment [1] is -0.0129. In experiment [2], the SARS-CoV-2 infection rate was 112% (inactive).

Consider `COC(=O)C1=CO[C@@H](O[C@@H]2O[C@H](CO)[C@@H](O)[C@H](O)[C@H]2O)[C@@H]2C(CO)=CC[C@H]12` [geniposide] (10 µM), for which, in experiment [1], the morphology score is -0.322. In experiment [2], the SARS-CoV-2 infection rate was 116% (inactive).

With `C=CCCCCCCCCC(=O)[O][Zn][O]C(=O)CCCCCCCCC=C` [zinc-undecylenate] (10 µM), the morphology score in experiment [1] is 0.0826. Moreover, the SARS-CoV-2 infection rate in experiment [2] is 110% (inactive).
